# Reference: publication PMC4336329 (PLoS ONE, 2015)
# The whole screen tested about 310,000 compounds, of which about 14,000 (4.5%) showed an effect of 50% or more. Effects have a minus sign here. This is one part of a sample in which strong results are shown more often than they occur.
# Target: human ether-à-go-go-related gene (hERG) potassium channel (human, UniProt Q12809)
# Assay: primary screen, population patch clamp on CHO cells stably expressing hERG; higher = less effect of the substance
# 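Also: peak tail current of the secondary pulse compared with the same well before compound.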
# Sequence of human ether-à-go-go-related gene (hERG) potassium channel (Q12809 whole entry, looked up): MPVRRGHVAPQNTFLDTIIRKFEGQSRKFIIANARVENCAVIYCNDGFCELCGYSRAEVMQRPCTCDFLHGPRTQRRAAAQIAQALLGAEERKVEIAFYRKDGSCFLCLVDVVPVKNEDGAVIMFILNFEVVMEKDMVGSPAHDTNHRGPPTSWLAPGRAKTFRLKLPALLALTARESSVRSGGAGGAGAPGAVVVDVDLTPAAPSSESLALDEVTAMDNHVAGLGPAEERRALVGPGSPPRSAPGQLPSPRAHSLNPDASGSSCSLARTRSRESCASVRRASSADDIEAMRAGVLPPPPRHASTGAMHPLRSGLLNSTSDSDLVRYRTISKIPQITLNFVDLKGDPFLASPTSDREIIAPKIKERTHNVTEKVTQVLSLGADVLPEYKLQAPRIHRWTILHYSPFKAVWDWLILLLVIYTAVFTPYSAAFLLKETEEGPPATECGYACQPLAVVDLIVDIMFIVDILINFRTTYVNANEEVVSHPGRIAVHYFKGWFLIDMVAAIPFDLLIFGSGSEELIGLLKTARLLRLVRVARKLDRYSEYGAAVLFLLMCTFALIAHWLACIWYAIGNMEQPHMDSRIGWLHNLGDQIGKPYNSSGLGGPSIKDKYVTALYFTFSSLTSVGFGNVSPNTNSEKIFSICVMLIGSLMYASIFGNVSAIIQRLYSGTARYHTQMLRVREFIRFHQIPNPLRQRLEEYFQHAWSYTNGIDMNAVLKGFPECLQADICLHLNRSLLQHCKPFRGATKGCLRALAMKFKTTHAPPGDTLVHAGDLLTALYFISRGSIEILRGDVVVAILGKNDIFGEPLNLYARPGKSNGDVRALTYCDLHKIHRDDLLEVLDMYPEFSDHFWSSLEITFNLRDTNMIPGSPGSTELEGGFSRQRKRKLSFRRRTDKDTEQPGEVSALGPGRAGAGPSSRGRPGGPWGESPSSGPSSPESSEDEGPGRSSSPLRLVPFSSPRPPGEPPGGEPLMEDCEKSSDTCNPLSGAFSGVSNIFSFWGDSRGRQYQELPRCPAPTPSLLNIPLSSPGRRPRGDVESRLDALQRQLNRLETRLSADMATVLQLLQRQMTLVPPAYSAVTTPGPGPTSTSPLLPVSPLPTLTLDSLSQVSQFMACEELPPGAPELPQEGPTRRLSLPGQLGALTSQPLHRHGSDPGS
row,SMILES,"hERG current change (%, negative = inhibition) at 10uM"
1,Cn1cnc(S(=O)(=O)N2CCN(c3cccc(C(F)(F)F)c3)CC2)c1,7.43%
2,Cc1ccc(C(=O)Nc2ccc(C)c(S(=O)(=O)N3CCOCC3)c2)c(C)c1,-51%
3,CC(Cc1ccccc1Sc1ccc(O)cc1)N(C)C.CCO.Cl (centres unmarked),-69.5%
4,COc1cccc(-c2cc(C(=O)NN3CCOCC3)c3ccccc3n2)c1,-24.3%
5,COc1ccc(-c2csc(CCn3nc(C)cc3C)n2)cc1,4.1%
6,CC1=N/C(=C/c2cc(Br)cc(Br)c2O)C(=O)O1,17%
7,COc1ccc2c(c1)c(C(=O)CN1CCC3(CC1)OCCO3)c(C)n2Cc1ccccc1,-53%
8,CCCCn1c(CCNC(=O)CCC)nc2ccccc21,-7.83%
9,O=C(NC1CCCCC1)C(c1ccc2ncccc2c1)N(Cc1cccs1)C(=O)c1cccs1 (centres unmarked),-51.3%
10,CCOC(=O)CSCC(=O)N1N=C(c2cccs2)CC1c1ccc(F)cc1 (centres unmarked),-34.1%
11,Cc1ccc2oc(C(=O)N(Cc3ccncc3)CC3CCCO3)c(C)c2c1 (centres unmarked),-34.9%
12,COc1ccc(NC(=O)c2cccs2)c([N+](=O)[O-])c1,-3.28%
13,O=C(COC(=O)c1cc([N+](=O)[O-])ccc1N1CCOCC1)NC1CCCCC1,-30.7%
14,COc1ccc(OCC(=O)Nc2ccncc2)cc1,-17.3%
15,c1ccc(N2CCN(c3ncnc4c3oc3ccccc34)CC2)cc1,2.36%
16,O=C1c2ccccc2N2C(=O)c3ccccc3[C@H]2N1c1ccccc1,-22.4%
17,Cc1cccc(Oc2ccccc2NC(=O)CN2C(=O)NC3(CCCC3)C2=O)c1,-6.76%
18,Cc1ccc(C(C(=O)NC(C)(C)C)N(C(=O)c2csnn2)c2ccccc2F)o1 (centres unmarked),-9.84%
19,O=C(NNC(=O)c1cccs1)c1ccc(Br)o1,15.8%
20,S=c1[nH]c2ccccc2o1,18%
21,CCOC(=O)C1CSC(CC(=O)Nc2ccc(Cl)c(Cl)c2)C(=O)N1 (centres unmarked),-24.2%
22,Oc1ccc(Nc2nnc(-c3ccc(O)cc3)c3ccccc23)cc1,24.3%
23,Br.CCCCCCCCOC(=O)c1c(CSC(=N)N)n(C)c2cc(Br)c(OC(C)=O)cc12,-22.8%
24,Cc1ccc(S(=O)(=O)N(C)CC(=O)N2CCCc3ccccc32)cc1,-16.1%

row,SMILES,"hERG current change (%, negative = inhibition) at 10uM"
1,O=C1CC[C@@H](CN(Cc2ccccn2)Cc2nc(-c3ccc(C(F)(F)F)cc3)no2)N1,-62.7%
2,C=C(C)C(C)(C#CCN1CCCC1)OC(C)=O (centres unmarked),-6.48%
3,CCOc1cccc(C(=O)NC(=S)Nc2ccc(N3CCCC3)cc2)c1,10.8%
4,Cc1cccc(NC(=O)CC2NCCNC2=O)c1 (centres unmarked),8.94%
5,CCCN(Cc1nnc(-c2ccccc2Cl)o1)C(=O)c1ccc(C)c(S(=O)(=O)N2CCOCC2)c1,-55.8%
6,COc1cc(NC(=O)CSc2nc(C)c(C)c(C)n2)c(C)cc1[N+](=O)[O-],0.898%
7,COC(CNc1nc(SC)nc2sc3c(c12)CCN(C)C3)OC,-52.5%
8,CCc1ccccc1NC(=O)c1cc([N+](=O)[O-])ccc1N1CCOCC1,-16.5%
9,S=C(NCC1CCCO1)Nc1ccccc1 (centres unmarked),25.5%
10,COc1ccc(C2C=C(c3cccs3)Nc3nc(CCCO)nn32)cc1 (centres unmarked),-57.9%
11,CCCCOc1ccc(C(=O)NCC(=O)N2CCN(C(=O)c3ccco3)CC2)cc1,-57.4%
12,CCN(CC)CC(=O)Nc1ccc(C)cc1C(=O)c1ccccc1,-19.5%
13,C/C(CC(=O)Nc1ccccc1[N+](=O)[O-])=N\NC(=O)COc1ccccc1C,-5.65%
14,N#Cc1cc2[nH]c3ccccc3c2[n+](-c2ccc([N+](=O)[O-])cc2)c1N.[Cl-],-65.1%
15,COc1ccc(C(C(=O)NC2CCCC2)N(C(=O)c2ccoc2C)c2ccc(C)c(C)c2)cc1 (centres unmarked),15.1%
16,COc1ccccc1C(=O)Nc1ccc(OC(C)C(=O)N2CCOCC2)cc1 (centres unmarked),1.1%
17,COc1ccc(CCCc2nnc(SCC(=O)Nc3ccc(OC)cc3)o2)cc1,17.7%
18,Cc1cc(C)nc(NC(=O)CSc2nn(C)c(=S)s2)n1,-0.37%
19,Cc1ccc(F)cc1CNC(=O)C1CCC(=O)N(CCCN2CCCC2=O)C1 (centres unmarked),14.6%
20,Cc1ccc(C)c(S(=O)(=O)N2CCCCC2CCNC(=O)C(=O)NCc2ccccn2)c1 (centres unmarked),-19.8%
21,Cc1ccccc1NC(=O)C1CCC(=O)N1 (centres unmarked),-0.504%
22,CN(C)C1(CNC(=O)c2ccc(Cl)c(S(=O)(=O)NCc3ccco3)c2)CCCCC1,-37.3%
23,CCOCCCN1C(=O)C(=O)N(CC(=O)N2c3ccccc3NC(=O)CC2C)C1=O (centres unmarked),17.2%
